Data on 58 compounds can be found in PubChem BioAssay AID652010 (The Scripps Research Institute Molecular Screening Center, 2013).

The structures appear in SMILES notation. Out of some 370,000 compounds screened, about 4,100 (1.1%) were called active. This excerpt belongs to a sample that is enriched for actives. Unmarked numbers belong to inactive results.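 The calls were made as follows: active = inhibition above the mean over all tested compounds plus 3 SD (cut at about 3.6% in these data); inactive = the rest.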

The test in a line: DAX1 (NR0B1) inhibitors on StAR promoter, primary screen, cell-based, luminescence, SF-1 (NR5A1), full-length DAX-1 (AID 652010).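 Also: 0% = DAX-1 cells with DMSO and 100% = cells lacking DAX-1 with DMSO.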 To be noted: HEK293T StAR-luciferase reporter, SF-1/DAX-1 repression relief; at 6.8 µM; stronger effect = higher value. Background: A reporter such as luciferase makes a cellular process visible.
By inhibition is commonly meant the drop in the measured response relative to a control, in per cent. `Cc1cc(N=Nc2ccc3ccccc3c2)ccc1O`: the inhibition is 4.24% (active).
The value for `C=CCN1C(=O)[C@@H](CC(=O)NCCCCc2ccccc2)[C@]2(C(=O)OCC)CCCCC/C=C/12` was -0.85%.
The figure for `COC(=O)c1ccc(CN2C(=O)NC(c3ccccc3)(c3ccccc3)C2=O)o1` is 0.15%; for `CCC(=O)Nc1ccc2c(c1)C(=O)N(C)[C@@H]1CC[C@@H](CC(=O)NCCc3ccccc3)O[C@H]1CO2` it is 0.25%.
The figure for `COc1cccc(Cn2cc(COC(=O)Nc3ccc(F)cc3)nn2)c1` is -0.2%.
Consider `CN[C@H]1C[C@H]2c3cc(N4CCOCC4)ccc3CCN2C[C@H]1[C@H](C)O`, for which the inhibition is -0.26%.
The figure for `O=C(NCC1CCCO1)c1ccc(S(=O)(=O)Nc2ccc(F)cc2)cc1` (stereo not drawn) is 0.67%; for `CCOC(=O)c1c(C)[nH]c(C2=NNC(=NC(C)COC)SC2)c1C` (stereo not drawn) it is 4.39% (active).
On to `CN1CCN(C(=O)c2ccc(-c3ccc(Br)cc3)o2)CC1`, for which the inhibition is 4.56% (active).
The figure for `CC(C)C[C@H]1CN([C@@H](CC(C)C)CN2CCC[C@@H]2CN2C(=O)C(=O)NC[C@@H]2Cc2ccccc2)C(=O)C(=O)N1CCc1ccccc1` is -1.31%.
The value for `CCC(C)c1ccc(O)c(/C=N/O)c1` (stereo not drawn) was 0.8%.
The figure for `CCOC(=O)/C=C/c1ccccc1O` is 0.4%; for `O=C(N[C@H](C(=O)N1CCC[C@H]1C(=O)NCCc1ccccc1Cl)c1ccccc1)c1ccccc1` it is -0.28%.
On to `O=C(COc1ccc(Cl)cc1)N1CCN(S(=O)(=O)c2ccc(Cl)cc2)CC1`, for which the inhibition was -0.62%.
The figure for `COc1cc(/C=C/CO)cc(OC)c1O[C@@H]1O[C@H](CO)[C@@H](O)[C@H](O)[C@H]1O` is 0.72%; for `CN(C)C(=O)CSc1n[nH]c(-c2ccco2)n1` it is -0.67%; for `COc1ccnc(NC(=S)N2CCN(c3ncc(C(F)(F)F)cc3Cl)CC2)c1` it is -0.4%.
As for `O=C1C(=O)N(c2ccccc2)C(c2ccccc2)C1c1ccccc1` (stereo not drawn), the inhibition is -0.52%.
In the case of `COC(=O)[C@]12C[C@H](CC(=O)NCc3ccccc3)C(=O)N(Cc3ccccc3)C1=C[C@H](COCc1ccccc1)O[C@@H]2C`, the inhibition was -0.43%.
With `CC(C)c1ccc(NS(=O)(=O)c2cn(C)c(=O)n(C)c2=O)cc1`, the inhibition is 1.86%.
As for `COc1ccccc1Oc1ccc(N/C=C2/CCCC2=O)cc1`, the inhibition is 0.78%.
The value for `CCN(CC)S(=O)(=O)c1cccc(NC(=O)c2ccc(S(=O)(=O)N3CCCC3)cc2)c1` was -3.89%; that for `COc1ccc(C2=Nc3cc(C)ccc3OC2)cc1` was 4.81% (active); that for `CC(=O)c1ccc(NC(=O)CCc2nnc3ccc(NCc4ccco4)nn23)cc1` was 4.34% (active).
The value for `Cc1ccc(NC(=O)Cc2cccc(F)c2)c(S(=O)(=O)N2CCOCC2)c1` was -1.09%; that for `S=c1[nH]nc(/C=C/c2ccccc2)o1` was -0.19%; that for `O=C(CSc1nnc(-c2cccc(Cl)c2)n1Cc1ccco1)Nc1ccc(OCc2ccccc2)cc1` was -2.28%.
The figure for `O=C(c1cc(C2CCCCN2S(=O)(=O)c2ccccc2)on1)N1CCOCC1` (stereo not drawn) is -1.39%.
Consider `O=C(NC1CCCCN(Cc2ccc(Cl)cc2)C1=O)c1ccc(Br)cc1` (stereo not drawn), for which the inhibition was -1.64%.
The figure for `O=C(Nc1ccc(-c2nnc(-c3ccccc3)o2)cc1)C1CCCO1` (stereo not drawn) is 3.77% (active); for `O=C(N/N=C\C1CC=CCC1)c1ccc(Br)o1` (stereo not drawn) it is 8.53% (active); for `CCOc1cccc(/C=C/c2ccc3ccccc3n2)c1OC(C)=O` it is 5.71% (active).
The value for `COc1cc(OC)cc(-c2cc3ccc(F)cc3cn2)c1` was 1.37%.
The figure for `Cc1c(NC(=O)C(=O)N/N=C/c2cccs2)c(=O)n(-c2ccccc2)n1C` is 0.14%; for `COc1ccc(-c2csc(-c3cccs3)n2)cc1OC` it is 7.97% (active).
In the case of `C[C@H](O)[C@@H]1CN2CCc3ccc(-c4ccc5c(c4)OCO5)cc3[C@@H]2C[C@@H]1N(C)C(=O)C1CCCCC1`, the inhibition is 0.38%.
The value for `Cc1ccc(OCC(=O)Oc2ccccc2[N+](=O)[O-])cc1` was 0.05%.
The value for `O=S(=O)(Oc1ccccc1C(=S)N1CCOCC1)c1ccc(Cl)cc1` was 3.63% (active).
The figure for `CCOc1ccc(NC(=O)COc2ccc(S(=O)(=O)N3CCCC3)cc2)cc1` is -0.61%.
Consider `CCOc1ccc(S(=O)(=O)Nc2cccc(C(=O)NCC3(N4CCCCC4)CCCCC3)c2)cc1`, for which the inhibition is 6.71% (active).
The value for `Cc1c[nH]c2cccc(-c3ccc(Cl)cc3)c12` was -0.32%.
Consider `COc1ccc([N+](=O)[O-])cc1C1NN=C(c2cccc3ccccc23)S1` (stereo not drawn), for which the inhibition is 0.7%.
The figure for `CC(C)(C)OC(=O)NCCc1ccccc1/C=C/S(=O)(=O)NCc1ccc(F)cc1` is -2.47%; for `CCN(C(=O)[C@@H](C1CC1)[C@@H](O)c1ccc2ccccc2c1)c1ccccc1` it is -0.4%.
The figure for `COC(=O)[C@]12C[C@H](CC(=O)NCc3ccccc3)C(=O)N(CCC3=CCCCC3)C1=C[C@H](C(C)C)O[C@@H]2C1CC1` is -1.17%; for `COc1ccc(Nc2nc(N)nc(CSC(=S)N3CCC(C)CC3)n2)cc1` it is 0.59%; for `COc1cccc2cc(C(C)N(CCCN3CCOCC3)C(=O)Nc3ccc(Cl)cc3)oc12` (stereo not drawn) it is -0.37%.
For `O=C(NCC(=O)N1CCCC(C(F)(F)F)C1)c1ccccc1F` (stereo not drawn), the inhibition is 4.23% (active).
The value for `C[C@H]1CCC/C=C/C(=O)c2c(O)cc(O)cc2CC(=O)O1` was -6.29%; that for `O=C(NCc1cccs1)C1CCCN(S(=O)(=O)c2ccc([N+](=O)[O-])cc2)C1` (stereo not drawn) was -0.52%; that for `O=C(Nc1ccccc1)N1CCN(Cc2nc3ccccc3c(=O)[nH]2)CC1` was -0.16%.
The value for `CCCCCCCCN1C(=O)[C@@H](CC(=O)N2CCN(C(=O)OCC)CC2)C[C@@]2(C(=O)OC)C1=C[C@H](C1CCCC1)O[C@@H]2C` was 0.13%; that for `Cc1ccccc1Nc1nc(N)nc(CSc2nnc3ccccn23)n1` was 0.79%; that for `Cc1cccc(NC(=O)c2cc3c(C)nn(-c4ccccc4)c3s2)c1` was -0.95%.
The figure for `CC(=O)Nc1cccc(-c2csc(Nc3cccc(C)n3)n2)c1` is 4.69% (active); for `CC(C)(C)NS(=O)(=O)NC(=O)C1=C(N2CCCC2)COC1=O` it is 0.57%.
In the case of `Cc1nc(N2CCCCC2)sc1C=O`, the inhibition was 0.27%.
The figure for `Cc1ccc(-c2nc(-c3cccnc3)sc2CC(=O)Nc2ccc(C)c(Cl)c2)cc1` is -0.1%.
